Assay outcomes from PubChem.
NPC1 prom act – qHTS Assay for NPC1 Promoter Activators. Potency, µM (highest dose often 9.22 µM), hits mostly activators. Huh7 NPC1 promoter luciferase reporter, 24 h. actives 2.4% (n = 320,000); further: nearly all actives have a fitted effect of over 60% in size
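Luminescence read-out of NPC1 promoter-driven luciferase in stably transfected Huh7 cells; compounds delivered in DMSO and left 24 h at 37C, 5% CO2, qHTS titration format.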
uPA generation – qHTS for Inhibitors of Cell Surface uPA Generation. cell surface uPA generation assay, qHTS. Potency, µM (doses to about 38.3 µM), hits mostly inhibitors. actives 0.31% (n = 330,000); active means well fitted inhibition curve with a large enough effect; inconclusive means small, poorly fitted or top-dose-only effect; inactive means no such curve, though single readings can be large or run the other way; tested in mouse RAW 264.7 cells; further: nearly all actives have a fitted effect of over 55% in size
FLuc counter – qHTS profiling assay for firefly luciferase inhibitor/activator using purifed enzyme and Km concentrations of substrates (counterscreen for miR-21 project); Luciferin 4-monooxygenase (Photinus pyralis), P08659; purified FLuc, Km substrates, luminescence inhibition; Potency, µM (series often up to 57.5 µM), most hits filed as inhibitors; actives 6.9% (n = 360,000); AID 588342, 2011; further: nearly all actives have a fitted effect of over 55% in size
Target sequence (P08659 whole entry, looked up): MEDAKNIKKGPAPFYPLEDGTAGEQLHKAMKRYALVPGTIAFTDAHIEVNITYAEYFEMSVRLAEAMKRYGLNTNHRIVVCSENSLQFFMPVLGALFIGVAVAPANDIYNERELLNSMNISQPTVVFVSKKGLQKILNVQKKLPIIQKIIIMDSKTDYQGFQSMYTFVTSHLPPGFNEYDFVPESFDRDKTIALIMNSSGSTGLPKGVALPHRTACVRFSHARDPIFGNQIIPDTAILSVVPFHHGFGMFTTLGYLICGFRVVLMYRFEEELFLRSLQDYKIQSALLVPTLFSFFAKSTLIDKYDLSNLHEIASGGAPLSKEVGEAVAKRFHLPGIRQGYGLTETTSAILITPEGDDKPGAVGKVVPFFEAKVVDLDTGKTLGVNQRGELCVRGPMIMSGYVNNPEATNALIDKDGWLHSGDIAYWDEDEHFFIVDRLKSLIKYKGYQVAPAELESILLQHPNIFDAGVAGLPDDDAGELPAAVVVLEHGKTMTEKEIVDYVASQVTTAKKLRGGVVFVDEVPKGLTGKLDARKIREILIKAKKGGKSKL
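Biochemical qHTS of compounds, final roughly 60 µM downward over six points, against 10 nM purified firefly luciferase using Km concentrations of substrates (10 uM D-luciferin, 10 uM ATP) in Tris acetate pH 7.5 buffer; luminescence output.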
Rab9 prom act – qHTS Assay for Rab9 Promoter Activators; actives 2.8% (n = 320,000); Potency, µM (titrated, usually from 9.22 µM), usual class: activators; Huh7 Rab9 promoter-luciferase reporter, luminescence, 24 h; further: nearly all actives have a fitted effect of over 60% in size
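Promoter activation is measured as luciferase luminescence in Huh7 cells stably transfected with a Rab9 promoter–luciferase construct, following 24 h compound exposure at 37 °C and 10 min reagent incubation at ambient temperature.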
SMN2 splice up – qHTS Assay for Enhancers of SMN2 Splice Variant Expression; HEK293 SMN2-luciferase splicing reporter, luminescence, 30-36 h; Potency, µM (highest dose often 46.1 µM), hits mostly activators; actives 2.8% (n = 210,000); AID 1458, 2008; further: nearly all actives have a fitted effect of over 55% in size
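HEK293 cells carry an SMN2 minigene-luciferase reporter in which exon 7 inclusion puts luciferase in frame. Cells were seeded at 2000 cells/well, attached for 10-12 hours, then exposed to compounds for 30-36 hours at 37C before ONE-Glo luminescence.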
ELG1 genotox – qHTS screen for small molecules that induce genotoxicity in human embryonic kidney (HEK293T) cells expressing luciferase-tagged ELG1; actives 1.3% (n = 330,000); HEK293T ELG1-luciferase reporter, luminescence, 16 h; Potency, µM (top dose mostly 46 µM), hits mostly activators; further: nearly all actives have a fitted effect of over 60% in size
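ELG1-luciferase HEK293T cells, 2,000/well; compound pinned in; 16 hr, 37 °C, 5% CO2; ONE-Glo, 30 min RT; luminescence on CCD imager.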
Numbers stand for hits; – = inactive; ? = inconclusive; · = no result shown; [ ] = another dose, or the depositor's remark. Rows were chosen to be rich in hits. Some 7.3% of all compounds tested hit in one or more screens of this group. Unless noted, the call rests on the fitted dose curve; in most records, active means well fitted curve in the direction sought with a large enough effect; inconclusive means small, poorly fitted or top-dose-only effect, or another doubt; inactive means no such curve, though single readings can be large; an effect the other way counts as inactive or inconclusive.

SMILES	NPC1 prom act	uPA generation	FLuc counter	Rab9 prom act	SMN2 splice up	ELG1 genotox
S=C(NCCc1ccc(Cl)cc1)NC1CCCC1	–	–	?	–	–	–
CN(C)/C=C1\Cc2ccccc2C1=O	–	–	–	–	·	–
Cc1cccc2nc(CSc3nnc4ccccn34)cn12	·	–	11µM	·	?	·
Cc1cc(C)n2nc(-c3ccccc3)cc2n1	?	–	7.6µM	3.2µM	·	?
Cc1ccc(N(C)C(=O)Cn2ncc3c([nH]c4ccccc43)c2=O)cc1C	·	·	–	·	·	·
Cc1ccc(C)c(-n2cc(CNC(C)Cn3cncn3)c(-c3ccccc3)n2)c1 (stereo not drawn)	–	–	–	–	·	–
c1ccc(Nc2nc3ccccc3[nH]2)nc1	?	–	24µM	3.5µM	?	?
Cc1ccccc1C(=O)NC(CC(C)C)C(=O)OCC(=O)c1c(N)n(C)c(=O)n(C)c1=O (stereo not drawn)	–	–	–	–	–	–
CNC(=O)c1ccc(OC2CSC2)cc1	·	–	–	·	–	·
O=C(CSCC(=O)OCC(=O)c1ccc(Br)cc1)Nc1ccc(Br)cc1	–	–	17µM	–	–	–
CCn1cc(Br)c(C(=O)Nc2ccc(F)cc2F)n1	?	–	?	?	·	–
COc1ccc(-c2nc(CN3CCC(C(=O)NCCCN4CCN(c5ccccc5F)CC4)CC3)c(C)o2)cc1OC	·	·	–	·	–	·
Cc1ccc(C(=O)O/N=C/c2c(C)nn(C)c2Cl)cc1	–	–	11µM	–	–	–
N/C(=N\OC(=O)c1cc(Br)ccc1Cl)c1ccccn1	?	–	3.8µM	?	11µM	?
CCc1ccc(CC2S/C(=C(\C#N)C(C)=O)NC2=O)cc1 (stereo not drawn)	–	–	?	–	11µM	–
NC(=O)c1ccc(NC(=O)c2ccc3c(c2)OCO3)cc1	1.3µM	–	4.8µM	1.6µM	13µM	18µM
COc1ccc(NC(=O)C(NC(=O)/C=C\c2ccc3c(c2)OCO3)c2ccccc2)cc1 (stereo not drawn)	·	·	–	·	2µM	·
COc1ccc2occ(C(=O)c3ccccc3)c2c1	–	–	13µM	?	?	?
O=C(Nc1ccon1)c1ccc2c(c1)OCO2	–	·	?	?	?	?
COc1ccc(CNC(=O)c2cc(Nc3ccc(C)cc3C)nc3ccccc23)cc1	·	·	8.49µM	·	–	·
CSc1ccc(-c2nnn(CC(=O)Nc3sc4c(c3C#N)CCC(C(C)(C)C)C4)n2)cc1 (stereo not drawn)	·	·	–	·	–	·
CCOc1ccc2nc(C(C)O)[nH]c2c1 (stereo not drawn)	–	–	–	–	–	–
N/C(=N\OC(=O)c1ccco1)c1ccccn1	–	?	8.49µM	–	?	?
S=C(NCCc1ccccc1)Nc1cnc2ccccc2c1	–	–	26.9µM	?	?	?
CCOc1ccc(N(CC(=O)Nc2ccccc2OCC)S(=O)(=O)c2c(C)noc2C)cc1	–	1.3µM	–	–	·	?
SMILES	NPC1 prom act	uPA generation	FLuc counter	Rab9 prom act	SMN2 splice up	ELG1 genotox
Cc1ccc(NC(=O)C(Cc2c[nH]c3ccccc23)NC(=O)OCC(C)C)cc1 (stereo not drawn)	·	·	–	·	?	·
CN(C)c1cccc(C(=O)NNC(=S)NC2CCCC2)c1	–	–	?	–	–	–
Cc1c(Cl)cccc1NC(=O)Cn1cc(C(=O)C2CCCCC2)c2ccccc21	·	·	–	·	–	·
O=C(CCCN1C(=O)/C(=C/c2ccccc2Cl)SC1=S)NNC(=O)c1ccccc1	–	?	–	–	–	–
N/C(=N\OC(=O)c1ccc(Br)cc1)c1ccccc1	3.2µM	·	0.21µM	2.8µM	?	?
CC(C)N(C(=O)Cn1cc(S(=O)(=O)Cc2ccc(Br)cc2)c2ccccc21)C(C)C	·	·	–	·	·	·
COc1ccc(Nc2cc(C(=O)NCc3ccccc3)c3ccccc3n2)cc1	·	·	–	·	–	·
CC(C)Oc1cccc(C2NC(=O)c3ccccc3O2)c1 (stereo not drawn)	–	–	16.9µM	–	·	–
COC(=O)c1ccc(NC(=S)Nc2ccccn2)cc1	2.8µM	–	?	1.8µM	11µM	?
O=C(CCS(=O)(=O)c1ccccc1)Nc1ccc(-c2nc3ccccc3s2)cc1	1.6µM	–	–	0.5µM	1µM	?
COc1ccc(CNC(=O)CSc2nc3ccc(OC)cc3[nH]2)cc1	–	–	–	–	·	–
O=C(O)COc1ccccc1/C=N/NC(=O)c1cc(-c2ccccc2)nc2ccccc12	–	–	2.7µM	–	·	–
O=C(Nc1cnc2ccccc2c1)c1ccncc1	1.78µM	–	12µM	3.16µM	–	2.31µM
Fc1ccc(NCc2ccccc2-c2nnc(-c3ccccc3Cl)o2)cc1Cl	·	·	?	·	–	·
Cc1cc(=O)n2[nH]c(-c3cccnc3)nc2n1	–	·	17µM	–	–	–
COc1ccc2oc(=O)c(C(=O)Nc3cccc(C(=O)O)c3)cc2c1	·	·	–	·	0.79µM	·
CCN1CCN(C(=O)c2cnn(-c3ccc(F)cc3F)c2C2CCN(C(=O)OC(C)(C)C)CC2)CC1	·	·	–	·	·	·
COc1ccccc1N=CC=C1OC(C)(C)C(C)(C)O1	–	–	–	–	–	–
O=C(CCN1C(=O)/C(=C/c2ccccc2Cl)SC1=S)NC1C=CS(=O)(=O)C1 (stereo not drawn)	–	7.9µM	–	–	·	–
CCOC(=O)c1cc(=O)n2[nH]c(-c3ccc(C)cc3)cc2n1	–	–	13µM	–	?	?
Fc1cccc(CNc2ncnc3ccc(-c4ccoc4)cc23)c1	–	·	–	–	·	·
CC(=O)c1ccc(NC(=O)c2sc3nc(C)c(C)c(C)c3c2N)cc1	0.562µM	–	0.477µM	0.794µM	·	3.66µM
CCOC(=O)C(C)On1c(-c2ccccc2)nc2ccc([N+](=O)[O-])cc21 (stereo not drawn)	?	–	–[2.3 µM]	?	–	–
c1ccc(-n2cnnc2SCc2nc3ccccc3s2)cc1	–	–	17µM	–	–	?
O=C(O)/C=C/c1cccc(NC(=O)c2ccccc2)c1	–	–	?	–	·	–
COc1ccc(C2=C/C(=C\c3ccc(OC(C)=O)cc3)C(=O)O2)cc1	–	–	–	–	–	–
